Results filed as inconclusive are left out. Calls of active or inactive are those of the source. The call rests on the fitted dose curve; in most records, active means well fitted cell-killing curve with a large enough effect; inconclusive means small, poorly fitted or top-dose-only effect, or effect the other way; inactive means no such curve, though single readings can be large or run the other way.
Test: Quantitative High-Throughput drug screen in 47 multiple myeloma cell lines against the NCATS MIPE library collection: KMS34_JCRB cell viability assay (AID 1918985); further: nearly all actives have a fitted effect of over 40% in size
Details: KMS34 myeloma viability, CellTiter-Glo ATP luminescence, 48 h; series mostly up to 45.8 µM; viability, percent of control: at the top concentration
Excerpt: PI: Beverly A. Mock Ph.D.
Laboratory of Cancer Biology and Genetics,
Center for Cancer Research, National Cancer Institute,
National Institute of Health, Bethesda, Maryland
Drug resistance and disease progression are common in multiple myeloma (MM) patients, underscoring the need for new therapeutic combinations. […] We hypothesized that effective combinations would reduce MYC expression and enhance p16 activity. […] These preclinical data identify potentially useful drug combinations for evaluation in drug-resistant MM and reveal potential mechanisms of combined drug sensitivity.
Described herein is the primary MIPE qHTS used to cherrypick compounds. Validated compounds were then further tested for potential synergistic activiy.
[1] Peat TJ, Gaikwad SM, Dubois W, Gyabaah-Kessie N, Zhang S, Gorjifard S, Phyo Z, Andres M, Hughitt VK, Simpson RM, Miller MA, Girvin AT, Taylor A, Williams D, D'Antonio N, Zhang Y, Rajagopalan A, Flietner E, Wilson K, Zhang X, Shinn P, Klumpp-Thomas C, McKnight C, Itkin Z, Chen L, Kazandijian D, Zhang J, Michalowski AM, Simmons JK, Keats J, Thomas CJ, Mock BA. Drug combinations identified by high-throughput screening promote cell cycle transition and upregulate Smad pathways in myeloma. Cancer Lett. 2023 Aug 1;568:216284. doi: 10.1016/j.canlet.2023.216284. Epub 2023 Jun 24. PMID: 37356470; PMCID: PMC10408729.
SEQUENCE No. (e.g., 1, 2, 3, etc.); […] (e.g., Cells, Incubation, Reagent, etc.); VALUE and DESCRIPTION.
1; Cells; 5 uL; white, solid bottom 1536-well Greiner assay plate.
2; Compounds; 23 nL; Kalypsis pin tool (Wako USA) equipped with a 1536-well pin head to transfer to the assay plates.
3; Incubation; 48 hours; 37C incubation.
4; Reagent;5uL; CellTiter Glo (Promega).
5; Detector; 425V; Luminescence; Viewlux PerkinElmer.
NOTES (numbers refer to Sequence numbers above)
1. The cell-based screening methods employed in this study were like those previously published. Briefly, the corresponding myeloma cell lines were screened in 1,536-well plates with 500 cells, 5-uL per well for inhibition of cell viability (assessed by measuring ATP levels with CellTiterGlo).
2. NCATS MIPE 4.0 library of approved and investigational drugs were added using the Kalypsis pin tool. Wells treated with DMSO only for 100% viability and media only for 0% viability were used as controls.
3. The assay plates were covered and incubated for 48 hours in a 37C, 5% CO2 incubator with controlled humidity.
4. After 48 hours, CellTilter-GloTM luminescent substrate mix (Promega) reagent was added to the assay plate and plates we incubated for 5 min at room temperature.
5. Signal was measured as median relative luminescence units on a ViewLux (PerkinElmer) multiplate reader.
[1] Heske CM, Davis MI, Baumgart JT, Wilson K, Gormally MV, Chen L, Zhang X, Ceribelli M, Duveau DY, Guha R, Ferrer M, Arnaldez FI, Ji J, Tran HL, Zhang Y, Mendoza A, Helman LJ, Thomas CJ. Matrix Screen Identifies Synergistic Combination of PARP Inhibitors and Nicotinamide Phosphoribosyltransferase (NAMPT) Inhibitors in Ewing Sarcoma. Clin Cancer Res. 2017 Dec 1;23(23):7301-7311. doi: 10.1158/1078-0432.CCR-17-1121. Epub 2017 Sep 12. PMID: 28899971; PMCID: PMC6636827.
Potency means the concentration at half of the fitted maximal effect.

SMILES | Potency | viability, percent of control
COc1cc2nc(N3CCCN(C)CC3)nc(NC3CCN(Cc4ccccc4)CC3)c2cc1OC | 8.33 µM (active) | –
CNC(=O)c1cc(Oc2ccc(NC(=O)Nc3ccc(Cl)c(C(F)(F)F)c3)cc2)ccn1 | 20.9 µM (active) | –
CN(C)CCc1c[nH]c2ccc(CS(=O)(=O)N3CCCC3)cc12 | – | 81.9% (inactive)
CN(C)c1ccc(C(=C2C=CC(=[N+](C)C)C=C2)c2ccc(N(C)C)cc2)cc1 | 0.105 µM (active) | –
O=C(NCC1CN(c2ccc(N3CCOCC3=O)cc2)C(=O)O1)c1ccc(Cl)s1 (stereo not given) | – | 102% (inactive)
CC(=O)[C@H]1CC[C@H]2[C@@H]3CC=C4C[C@@H](O)CC[C@]4(C)[C@H]3CC[C@]12C | – | 102% (inactive)
CN(CCOc1ccc(CC2SC(=O)NC2=O)cc1)c1ccccn1 (stereo not given) | – | 114% (inactive)
CCCCS(=N)(=O)CCC(N)C(=O)O (stereo not given) | – | 114% (inactive)
COC(=O)Nc1nc2ccc(Sc3ccccc3)cc2[nH]1 | 2.96 µM (active) | –
NC(N)=NC(N)=NCCc1ccccc1 | 1.66 µM (active) | –
Cc1ccc(S(=O)(=O)N[C@@H](Cc2ccccc2)C(=O)CCl)cc1 | 20.9 µM (active) | –
CCCc1nc(C)c2c(=O)[nH]c(-c3cc(S(=O)(=O)N4CCN(CC)CC4)ccc3OCC)nn12 | 3.72 µM (active) | –
Cc1nnc(NS(=O)(=O)c2ccc(N)cc2)s1 | 18.7 µM (active) | –
COC(=O)Nc1nc2ccc(C(=O)c3ccccc3)cc2[nH]1 | 0.935 µM (active) | –
Cc1cc(NS(=O)(=O)c2ccc(N)cc2)no1 | – | 102% (inactive)
CC(C)(C#N)c1cc(Cn2cncn2)cc(C(C)(C)C#N)c1 | – | 97.9% (inactive)
C[C@@H](NCCCc1cccc(C(F)(F)F)c1)c1cccc2ccccc12 | – | 105% (inactive)
O=C(O)c1cccnc1 | – | 108% (inactive)
CC(=O)[C@H]1CC[C@H]2[C@@H]3CCC4=CC(=O)CC[C@]4(C)[C@H]3CC[C@]12C | – | 69.9% (inactive)
Cc1cccc(Nc2ccncc2S(=O)(=O)NC(=O)NC(C)C)c1 | – | 111% (inactive)

SMILES | Potency | viability, percent of control
Cc1nnc(C(=O)NC(C)(C)c2nc(C(=O)NCc3ccc(F)cc3)c(O)c(=O)n2C)o1 | – | 108% (inactive)
Nc1nc(=S)c2[nH]cnc2[nH]1 | 2.96 µM (active) | –
O=NN(CCCl)C(=O)NC1CCCCC1 | – | 92.5% (inactive)
CNS(=O)(=O)Cc1ccc2[nH]cc(CCN(C)C)c2c1 | – | 111% (inactive)
CCN(CC)CC#CCOC(=O)C(O)(c1ccccc1)C1CCCCC1 (stereo not given) | – | 94.7% (inactive)
CO[C@@H]1[C@@H](OC(N)=O)[C@@H](O)[C@H](Oc2ccc3c(O)c(NC(=O)c4ccc(O)c(CC=C(C)C)c4)c(=O)oc3c2C)OC1(C)C | 1.48 µM (active) | –
C[C@@H](CN1CC(=O)NC(=O)C1)N1CC(=O)NC(=O)C1 | – | 76.3% (inactive)
N[C@@H](C(=O)N[C@@H]1C(=O)N2C(C(=O)O)=C(Cl)CS[C@H]12)c1ccccc1 | – | 101% (inactive)
CN1CCCC(n2nc(Cc3ccc(Cl)cc3)c3ccccc3c2=O)CC1 (stereo not given) | 10.5 µM (active) | –
COC(=O)Nc1nc2ccc(S(=O)c3ccccc3)cc2[nH]1 (stereo not given) | 23.5 µM (active) | –
O=C(O)c1cc(=O)[nH]c(=O)[nH]1 | – | 117% (inactive)
CC(C)C1CCC(C(=O)N[C@H](Cc2ccccc2)C(=O)O)CC1 (stereo not given in full) | – | 95.9% (inactive)
Oc1c(Cl)cc(Cl)c2cccnc12 | 16.6 µM (active) | –
Cn1c(=O)c2c(ncn2CC(O)CO)n(C)c1=O (stereo not given) | – | 115% (inactive)
CCn1cc(C(=O)O)c(=O)c2cc(F)c(N3CCN(C)CC3)cc21 | – | 129% (inactive)
NC1(c2ccc(-c3nc4ccn5c(=O)[nH]nc5c4cc3-c3ccccc3)cc2)CCC1 | 9.35 µM (active) | –
CCOc1cc(N)c(Cl)cc1C(=O)NCC1CN(Cc2ccc(F)cc2)CCO1 (stereo not given) | – | 129% (inactive)
CCCCCCNC(=O)n1cc(F)c(=O)[nH]c1=O | 8.33 µM (active) | –
O=C(O)C1CCCN(CCC=C(c2ccccc2)c2ccccc2)C1 (stereo not given) | – | 101% (inactive)
CC(N)C12CC3CC(CC(C3)C1)C2 (stereo not given) | – | 109% (inactive)

— PubChem BioAssay (NCATS)
